Test results as given in PubChem BioAssay.
Several values for one entry are separate records, joined by “and”; a condition that tells them apart may be missing. Equal entries are not always repeated. Activity calls are given as the source filed them.

What was measured:
[1] = test system: Plasmodium falciparum Sir2 (PF13_0152, Sir2A); assay: pfSir2 binders on small-molecule microarrays, primary screen, biochemical, small-molecule microarray, 635 nm fluorescence (AID 1098); details: small-molecule microarray binding, fluorescence 635 nm; higher = more signal;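 note: score merges spot fluorescence intensity with its signal-to-noise ratio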
[2] = small-molecule microarray binders of probe aDKK1, primary screen, biochemical, biotinylated probe, 635/667 nm fluorescence (AID 1099); details: higher = more signal;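 note: score merges 667nm spot fluorescence with signal to noise across triplicate slides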
[3] = small-molecule microarray binders of probe aCHRDL2, primary screen, biochemical, biotinylated probe, 635/667 nm fluorescence (AID 1100); details: higher = more signal
[4] = splicing luciferase reporter signal modulators, primary screen, spliceosome inhibition project, cell-based, HEK293, splice +/- reporter (AID 1101); details: luminescence, 24 h, higher = more signal, called active from +8 up or from −8 down;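 note: HEK293 cells carrying a splicing-competent luciferase reporter gene; test concentration not given here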
[5] = molecular target: Fibroblast growth factor 10 (Homo sapiens) (UniProt O15520); assay: FGF10 binders on small-molecule microarrays, primary screen, biochemical, small-molecule microarray, 635 nm fluorescence (AID 1102); details: FGF10 binding, fluorescence 635 nm, higher = more signal
Sequence of Fibroblast growth factor 10 (Homo sapiens) (O15520 whole entry, looked up): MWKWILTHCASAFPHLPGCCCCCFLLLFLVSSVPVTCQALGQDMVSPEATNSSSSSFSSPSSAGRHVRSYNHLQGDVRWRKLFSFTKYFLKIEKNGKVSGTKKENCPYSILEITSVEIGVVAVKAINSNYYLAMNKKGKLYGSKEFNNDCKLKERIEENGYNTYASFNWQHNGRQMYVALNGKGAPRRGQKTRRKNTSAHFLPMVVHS

[6] = test system: glycogen synthase kinase-3 (GSK3A per assay name; protocol says GSK3B); assay: GSK3 binders on small-molecule microarrays, primary screen, biochemical, small-molecule microarray, 635 nm fluorescence, GSK3A (AID 1103); details: small-molecule microarray binding, fluorescence 635 nm; higher = more signal; note: the record names both GSK3A and GSK3B
[7] = molecular target: Epidermal growth factor receptor (Homo sapiens) (UniProt P00533); assay: EGFR binders on small-molecule microarrays, primary screen, biochemical, small-molecule microarray, 635 nm fluorescence (AID 1104); details: EGFR binding, higher = more signal;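 note: score merges 667 nm emission intensity with spot signal to noise over triplicate slides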
Sequence of Epidermal growth factor receptor (Homo sapiens) (P00533 whole entry, looked up): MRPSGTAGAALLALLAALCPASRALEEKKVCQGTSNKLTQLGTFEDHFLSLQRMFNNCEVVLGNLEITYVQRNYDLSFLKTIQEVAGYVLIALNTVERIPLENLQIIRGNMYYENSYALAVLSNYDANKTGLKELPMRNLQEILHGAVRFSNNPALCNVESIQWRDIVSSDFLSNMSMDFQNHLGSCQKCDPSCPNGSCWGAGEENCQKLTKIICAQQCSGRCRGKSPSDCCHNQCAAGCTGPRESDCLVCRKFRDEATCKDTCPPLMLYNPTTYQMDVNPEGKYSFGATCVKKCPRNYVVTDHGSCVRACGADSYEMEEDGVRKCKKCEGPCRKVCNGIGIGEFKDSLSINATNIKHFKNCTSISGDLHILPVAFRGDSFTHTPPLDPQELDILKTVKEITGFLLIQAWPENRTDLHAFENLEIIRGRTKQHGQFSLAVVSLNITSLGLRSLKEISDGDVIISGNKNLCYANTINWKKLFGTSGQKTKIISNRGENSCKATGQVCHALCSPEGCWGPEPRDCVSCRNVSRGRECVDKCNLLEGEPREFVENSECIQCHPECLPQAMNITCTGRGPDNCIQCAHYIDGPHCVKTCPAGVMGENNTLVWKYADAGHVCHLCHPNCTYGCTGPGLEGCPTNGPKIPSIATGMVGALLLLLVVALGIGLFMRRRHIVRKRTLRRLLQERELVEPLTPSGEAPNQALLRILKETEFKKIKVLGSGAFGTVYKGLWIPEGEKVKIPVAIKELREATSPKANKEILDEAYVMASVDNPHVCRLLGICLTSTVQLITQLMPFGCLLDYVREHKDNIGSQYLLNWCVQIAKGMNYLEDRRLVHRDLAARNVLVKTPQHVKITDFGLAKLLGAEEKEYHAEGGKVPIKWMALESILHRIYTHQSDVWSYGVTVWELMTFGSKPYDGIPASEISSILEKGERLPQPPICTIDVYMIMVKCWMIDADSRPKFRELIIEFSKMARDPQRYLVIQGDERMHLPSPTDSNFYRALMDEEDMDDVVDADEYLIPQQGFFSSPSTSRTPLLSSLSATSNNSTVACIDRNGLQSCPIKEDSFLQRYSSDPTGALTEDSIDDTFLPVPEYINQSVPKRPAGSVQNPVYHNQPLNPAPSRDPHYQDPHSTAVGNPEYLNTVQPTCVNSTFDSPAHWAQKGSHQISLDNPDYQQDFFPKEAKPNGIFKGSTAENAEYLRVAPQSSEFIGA

[8] = molecular target: Follistatin-related protein 3 (Homo sapiens) (UniProt O95633); assay: FSTL3 binders on small-molecule microarrays, primary screen, biochemical, small-molecule microarray, 635 nm fluorescence (AID 1105); details: FSTL3 binding, higher = more signal;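 note: score merges emission near 667 nm and signal to noise per printed spot across three slides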
Sequence of Follistatin-related protein 3 (Homo sapiens) (O95633 whole entry, looked up): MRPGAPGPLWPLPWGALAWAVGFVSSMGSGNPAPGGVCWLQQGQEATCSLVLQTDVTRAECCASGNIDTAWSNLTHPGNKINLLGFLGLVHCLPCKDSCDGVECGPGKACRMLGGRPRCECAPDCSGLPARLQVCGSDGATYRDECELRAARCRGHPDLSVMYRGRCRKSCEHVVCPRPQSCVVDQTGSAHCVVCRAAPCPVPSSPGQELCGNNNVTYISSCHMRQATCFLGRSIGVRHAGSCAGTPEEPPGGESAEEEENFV

[9] = molecular target: Dickkopf-related protein 1 (Homo sapiens) (UniProt O94907); assay: DKK1 binders on small-molecule microarrays, primary screen, biochemical, small-molecule microarray, 635 nm fluorescence scan (AID 1106); details: DKK1 binding, higher = more signal;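 note: score merges emission near 667 nm with signal to noise over three replicate slides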
Sequence of Dickkopf-related protein 1 (Homo sapiens) (O94907 whole entry, looked up): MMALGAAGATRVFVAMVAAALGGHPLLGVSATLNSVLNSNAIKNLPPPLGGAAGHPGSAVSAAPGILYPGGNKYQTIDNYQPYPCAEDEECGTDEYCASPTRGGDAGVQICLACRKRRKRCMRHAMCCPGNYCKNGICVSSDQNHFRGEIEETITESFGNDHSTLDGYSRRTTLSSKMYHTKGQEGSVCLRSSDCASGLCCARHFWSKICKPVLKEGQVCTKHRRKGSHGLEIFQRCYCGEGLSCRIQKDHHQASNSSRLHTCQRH

[10] = test system: Inhibin beta A chain (activin A); assay: INHBA (activin A) binders on microarrays, primary screen, biochemical, small-molecule microarray, 635 nm fluorescence scan (AID 1107); details: small-molecule microarray binding, higher = more signal;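 note: mouse activin A protein probed at 4.33 µg/mL on printed slides; score merges bound-protein fluorescence near 667 nm with spot signal-to-noise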
[11] = test system: Human papillomavirus type 1a protein E7 (residues 44-93); assay: HPV1a E7 fragment binders on microarrays, primary screen, biochemical, small-molecule microarray, residues 44-93, 635 nm fluorescence (AID 1108); details: small-molecule microarray binding, fluorescence 635 nm; higher = more signal;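 note: E7 fragment applied at 1 µg/mL in TBST for 1 h at 4 C; score combines spot fluorescence with its signal to noise ratio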
[12] = modulators of HCV replicon luciferase signal, primary screen, HCV replication inhibitor project, Huh7 cells, luciferase reporter (AID 1109); details: 48 h, higher = more signal;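 note: huh7 hepatoma cells harbouring a luciferase neomycin HCV replicon reporter; luciferase luminescence as measure of HCV replicon replication; test concentration not given here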
[13] = molecular target: Left-right determination factor 2 (Homo sapiens) (UniProt O00292); assay: LEFTY2 binders on small-molecule microarrays, primary screen, biochemical, small-molecule microarray, 635 nm fluorescence scan (AID 1110); details: LEFTY2 binding, higher = more signal
Sequence of Left-right determination factor 2 (Homo sapiens) (O00292 whole entry, looked up): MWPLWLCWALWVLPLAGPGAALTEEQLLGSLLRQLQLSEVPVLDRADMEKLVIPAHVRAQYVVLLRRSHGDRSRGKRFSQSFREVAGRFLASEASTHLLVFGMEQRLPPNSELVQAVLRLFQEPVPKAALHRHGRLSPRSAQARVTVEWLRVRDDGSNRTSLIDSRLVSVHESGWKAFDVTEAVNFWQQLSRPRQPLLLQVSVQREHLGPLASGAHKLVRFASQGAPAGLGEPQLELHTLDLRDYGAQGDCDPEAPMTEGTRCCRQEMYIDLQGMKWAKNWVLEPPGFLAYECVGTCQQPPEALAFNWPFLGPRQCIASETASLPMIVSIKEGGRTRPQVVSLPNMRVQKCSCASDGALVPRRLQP

[14] = molecular target: Calmodulin-1 (Homo sapiens) (UniProt P0DP23); assay: CALM1 binders on microarrays, EGTA buffer, profiling panel, biochemical, small-molecule microarray, Cy5-labelled CALM1 (AID 1111); details: Cy5-CALM1 binding fluorescence, higher = more signal;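 note: labelled calmodulin applied in Tris saline Tween buffer holding calcium plus EGTA and DTT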
[15] = molecular target: Calmodulin-1 (Homo sapiens) (UniProt P0DP23); assay: calcium-bound CALM1 binders on microarrays, profiling panel, artefact control for SMM control-protein annotation, biochemical, small-molecule microarray, Cy5-labelled CALM1, plus calcium (AID 1112); details: Cy5-CALM1 binding fluorescence, higher = more signal;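 note: score merges spot fluorescence with signal to noise from triplicate slides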
[16] = small-molecule microarray binders of probe aWnt5a, primary screen, biochemical, biotinylated probe, 635/667 nm fluorescence (AID 1113); details: higher = more signal;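 note: score merges 667 nm fluorescence intensity with signal-to-noise per printed feature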
[17] = small-molecule microarray binders of probe aShh, primary screen, biochemical, biotinylated probe, 635/667 nm fluorescence (AID 1114); details: higher = more signal;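 note: probe is biotin-labelled aShh protein from a stem cell growth factor screen; measures binding of labelled protein to compounds printed on the slide; score merges feature fluorescence at 667 nm with signal-to-noise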
[18] = small-molecule microarray binders of probe aNog, primary screen, biochemical, biotinylated probe, 635/667 nm fluorescence (AID 1115); details: higher = more signal;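 note: probe is biotinylated aNog protein used at 0.15 µg/mL for 1 h at 4 C; z-score combines 667 nm fluorescence of each spot with its signal to noise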
[19] = molecular target: Torsin-1A-interacting protein 1 (Homo sapiens) (UniProt Q5JTV8); assay: LAP1 binders from COS7 cell lysate, primary screen, small-molecule microarray, 635/667 nm fluorescence (AID 1116); details: COS7-hLAP1 lysate binding, 635 nm fluorescence, higher = more signal
Sequence of Torsin-1A-interacting protein 1 (Homo sapiens) (Q5JTV8 whole entry, looked up): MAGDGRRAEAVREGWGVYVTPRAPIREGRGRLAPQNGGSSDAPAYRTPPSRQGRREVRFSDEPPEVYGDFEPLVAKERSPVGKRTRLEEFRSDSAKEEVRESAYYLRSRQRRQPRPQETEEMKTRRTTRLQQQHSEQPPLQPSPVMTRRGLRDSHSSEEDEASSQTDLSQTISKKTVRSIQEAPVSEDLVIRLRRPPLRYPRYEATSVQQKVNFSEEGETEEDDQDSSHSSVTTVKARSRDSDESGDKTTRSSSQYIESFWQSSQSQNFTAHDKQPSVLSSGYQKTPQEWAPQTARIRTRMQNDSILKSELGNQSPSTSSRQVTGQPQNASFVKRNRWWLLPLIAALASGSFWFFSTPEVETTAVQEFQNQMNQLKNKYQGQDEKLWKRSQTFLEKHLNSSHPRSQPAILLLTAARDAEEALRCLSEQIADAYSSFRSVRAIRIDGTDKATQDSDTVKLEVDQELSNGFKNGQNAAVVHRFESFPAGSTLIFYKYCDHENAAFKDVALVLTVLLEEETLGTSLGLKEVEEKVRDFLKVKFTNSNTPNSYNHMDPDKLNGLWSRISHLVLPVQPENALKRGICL

[20] = molecular target: Alpha-bungarotoxin (Bungarus multicinctus) (UniProt P60615); assay: alpha-bungarotoxin binders on microarray, profiling panel, artefact control for SMM control protein annotation, biochemical, small-molecule microarray, Alexa647 label, 635/667 nm fluorescence (AID 1117); details: alpha-BTX-A647 binding fluorescence, higher = more signal
Sequence of Alpha-bungarotoxin (Bungarus multicinctus) (P60615 whole entry, looked up): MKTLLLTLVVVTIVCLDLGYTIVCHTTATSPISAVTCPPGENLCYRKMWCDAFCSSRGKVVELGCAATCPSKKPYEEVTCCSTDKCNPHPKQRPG

Structure (SMILES)	composite z-score [1]	composite z-score [2]	composite z-score [3]	z-score [4]	composite z-score [5]	composite z-score [6]	composite z-score [7]	composite z-score [8]	composite z-score [9]	composite z-score [10]	composite z-score [11]	z-score [12]	composite z-score [13]	composite z-score [14]	composite z-score [15]	composite z-score [16]	composite z-score [17]	composite z-score [18]	composite z-score [19]	composite z-score [20]
COC(=O)[C@@]1(Cc2ccccc2)[C@H]2c3cc(C(=O)N(C)C)n(Cc4ccc(C)c(F)c4F)c3C[C@H]2CN1C(=O)c1ccccc1	1.07 and 0.37	1.39 and 0.861	1.31 and 1.05	-2.38 (inactive) and -2.61 (inactive)	0.365 and 1.01	0.22 and 1.32	-0.542 and 0.652	-0.0958 and 1.42	-1.07 and 0.472	0.885 and 1.09	1.41 and 1.38	-3.76 and -2.08	-0.301 and 0.288	1.46 and 2.22	0.818 and 1.11	0.208 and 0.822	1.91 and -0.279	0.782 and 0.365	2.24 and 0.536	0.226 and 1.1
CCN1C(=O)[C@H]2[C@H]3[C@H](O)[C@H](O)CC(=NOC[C@@H](O)COCc4ccco4)[C@@H]3CC[C@H]2C1=O	0.449 and 1.11	0.439 and -0.572	-1.3 and -1.1	0.259 (inactive) and 0.403 (inactive)	-0.397 and 0.588	0.823 and -0.198	1.28 and 0.0979	1.21 and -0.333	1.56 and 0.836	0.666 and -0.0006	-1.08 and -1.63	0.0085 and 1.42	1.32 and 0.764	-1.05 and -0.872	-1.72 and -1.74	-0.0721 and -0.232	-0.145 and -0.138	0.0326 and -0.0236	0.205 and -0.291	0.0851 and -0.421
CO[C@@H]1C=CCC(=O)N2CCC[C@H]2C(=O)OC[C@H](C)C(=O)OC[C@H]1C	0.517	-0.33	-0.966	-0.25 (inactive)	0.243	0.396	0.612	0.875	1.26	0.358	0.172	0.182	0.96	-0.594	-1.16	-0.202	-0.352	-0.216	0.568	-0.0037
C=C(C)C(=O)OC[C@@H]1CN2[C@@H](CC[C@@H](C)[C@@H]2c2ccc(Br)cc2)C(=O)O1	0.913	-0.199	-0.374	-0.46 (inactive)	0.634	0.399	0.263	1.08	0.872	0.984	0.854	0.867	0.891	-0.265	-0.157	-0.109	0.0684	-0.259	0.183	0.548
CCOC(=O)C[C@H]1[C@H](OC(=O)c2ccccc2-c2ccccc2)[C@@H](NC(=O)Cc2ccc(OC)cc2)c2cc(OCCCO)ccc2N1C(=O)c1ccc2ccccc2n1	0.108 and 0.154	-0.114 and 0.575	0.0078 and 0.468	-0.472 (inactive) and -0.891 (inactive)	0.43 and 0.682	0.0554 and 0.185	0.219 and -0.108	0.0539 and 0.0407	0.404 and 0.209	0.773 and 0.105	0.005 and 0.188	-1.38 and -0.367	0.417 and 0.0866	0.174 and 1.45	0.141 and 0.318	0.0031 and 0.0512	-0.0681 and -0.0146	0.0926 and -0.111	0.032 and 0.747	0.572 and 0.924
C[N+](C)(C)CCCCNC(=O)[C@@H]1C[C@@H]2C(=O)N[C@@H](CCCC[N+](C)(C)C)C(=O)N2[C@@H]1c1cccc(OCCO)c1	1.03 and 0.616	0.0631 and 0.217	-0.0665 and 0.574	-0.21 (inactive) and 0.129 (inactive)	1.51 and 1.4	1.35 and 0.785	1.33 and 0.0943	1.5 and 1.33	2.14 and 1.67	0.804 and -0.833	0.845 and 0.331	-0.552 and -0.848	1.59 and 1.49	-1.47 and -1.67	-2.01 and -0.543	-0.0758 and 0.048	0.23 and -0.0232	-0.12 and 0.0139	2.23 and 1.62	-0.257 and 1.62
CN1C(=O)C2CC=C([C@H]3Oc4ccccc4S(=O)(=O)N4CCC[C@@H]34)CC2C1=O (stereo not given in full)	0.149 and 0.302	-0.226 and -0.273	-0.344 and -0.424	0.776 (inactive) and 0.117 (inactive)	-0.575 and -0.066	-0.913 and -0.794	-0.297 and -0.148	-0.837 and -0.641	0.0379 and 0.305	0.315 and 0.808	-1.21 and -1.99	-0.539 and -0.95	-0.356 and 0.11	-0.931 and -0.686	-0.803 and -0.798	-0.1 and -0.0125	-0.0553 and -0.0146	-0.172 and -0.324	0.0203 and 0.0568	0.0847 and -0.814
CCCC[C@@H]1CN2[C@H](c3ccc(Br)cc3)[C@@H](C)CC[C@H]2C(=O)O1	0.186 and 0.254	-0.385 and -0.192	-0.492 and -0.707	-0.475 (inactive) and 0.405 (inactive)	0.124 and 0.115	0.0093 and -0.0119	0.283 and 0.308	-0.427 and -0.351	0.407 and -0.117	0.574 and 0.485	-0.519 and 0.166	-0.403 and -0.983	0.189 and 0.327	-0.254 and -0.255	-0.329 and -0.334	-0.232 and -0.104	-0.273 and -0.138	0.153 and 0.0051	0.0737 and 0.259	0.412 and 0.575
C=CCN(C(=O)C(c1cccs1)N(C(=O)/C=C\C(=O)O)C(C)(C)CO)c1ccc(OC)cc1 (stereo not given)	1.39 and -1.69	-0.117 and -0.0312	0.599 and 0.476	-2.61 (inactive) and -1.39 (inactive)	-0.477 and -0.869	-0.41 and -0.514	-0.869 and -2.11	-1.4 and -1.37	-0.789 and -0.497	-1.07 and -0.761	-0.759 and -0.652	0.0435 and 2.82	-1.77 and -2.47	0.459 and -0.933	0.891 and 0.235	-0.0455 and -0.166	-0.138 and -0.0626	0.162 and 0.292	0.588 and 1.06	-2.1 and -1.16
O=C1NC(=O)C2C1C=CC(C(O)c1ccc([N+](=O)[O-])cc1)N2Nc1ccc(Cl)cc1Cl (stereo not given)	0.59 and 0.0889	-0.0543 and 1.09	0.765 and 0.824	-1.06 (inactive) and -1.49 (inactive)	0.945 and 0.229	0.0563 and 0.737	0.0939 and -0.12	0.272 and 0.132	0.0264 and -0.297	1.13 and 1.31	0.481 and -0.621	0.175 and -1.19	-0.176 and -0.0882	1.01 and 1.48	0.436 and 0.0078	-0.0566 and 0.0775	0.0326 and -0.241	1.94 and 2.12	1.9 and 1.62	1.18 and 1.56
